# Reference: PubChem BioAssay AID1159580 (chemical genetic matrix, 2015)
# Out of some 5,500 compounds screened, about 2,000 (36%) were called active. Inconclusive results (about 18%) are left out. The list shows a part of the results. A number with no mark means an inactive call. Rule as the data show it: active = normalized growth mostly below about 0.91 (no sharp cut-off); inconclusive = no clear call, values can overlap the other calls; inactive = mostly above about 0.92.
# Assay: chemical genetic growth profiling, strain panel (AID 1159580);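 also: tested at 20 µM; growth read once vehicle control cultures reached saturation at 30 °C; 1 = growth at the plate median or of vehicle wells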
# Details: growth OD
compound,measurement,setting,value
COc1cc2c(c(OC)c1OC)-c1ccc(O)c(=O)cc1[C@@H](NC(C)=O)CC2,normalized growth,"S. cerevisiae deletion strains, locus YBR021W, strain FUR4, stronger effect = lower value",0.865
same,normalized growth,"S. cerevisiae deletion strains, locus YBR229C, strain ROT2, stronger effect = lower value",0.962
same,normalized growth,"S. cerevisiae deletion strains, locus YCL029C, strain bik1, stronger effect = lower value",0.982
same,normalized growth,"S. cerevisiae deletion strains, locus YDL035C, strain GPR1, stronger effect = lower value",0.543 (active)
same,normalized growth,"S. cerevisiae deletion strains, locus YDL074C, strain BRE1, stronger effect = lower value",0.515 (active)
same,normalized growth,"S. cerevisiae deletion strains, locus YDL101C, strain DUN1, stronger effect = lower value",0.715 (active)
same,normalized growth,"S. cerevisiae deletion strains, locus YDL134C, strain PPH21, stronger effect = lower value",0.87 (active)
same,normalized growth,"S. cerevisiae deletion strains, locus YDL185W, strain tfp1, stronger effect = lower value",0.323 (active)
same,normalized growth,"S. cerevisiae deletion strains, locus YDL192W, strain arf1, stronger effect = lower value",0.978
same,normalized growth,"S. cerevisiae deletion strains, locus YDR101C, strain arx1, stronger effect = lower value",0.904 (active)
same,normalized growth,"S. cerevisiae deletion strains, locus YDR162C, strain NBP2, stronger effect = lower value",0.382 (active)
same,normalized growth,"S. cerevisiae deletion strains, locus YDR318W, strain mcm21, stronger effect = lower value",0.94
same,normalized growth,"S. cerevisiae deletion strains, locus YDR388W, stronger effect = lower value",1
same,normalized growth,"S. cerevisiae deletion strains, locus YDR502C, strain sam2, stronger effect = lower value",0.93
same,normalized growth,"S. cerevisiae deletion strains, locus YEL061C, strain CIN8, stronger effect = lower value",0.819 (active)
same,normalized growth,"S. cerevisiae deletion strains, locus YER110C, stronger effect = lower value",1.03
same,normalized growth,"S. cerevisiae deletion strains, locus YER155C, strain BEM2, stronger effect = lower value",0.98
same,normalized growth,"S. cerevisiae deletion strains, locus YER167W, strain BCK2, stronger effect = lower value",0.798 (active)
same,normalized growth,"S. cerevisiae deletion strains, locus YGL078C, strain dbp3, stronger effect = lower value",0.957
same,normalized growth,"S. cerevisiae deletion strains, locus YGL086W, strain mad1, stronger effect = lower value",0.882 (active)
same,normalized growth,"S. cerevisiae deletion strains, locus YGL248W, strain PDE1, stronger effect = lower value",0.744 (active)
same,normalized growth,"S. cerevisiae deletion strains, locus YGR078C, strain PAC10, stronger effect = lower value",0.729 (active)
same,normalized growth,"S. cerevisiae deletion strains, locus YGR135W, strain pre9, stronger effect = lower value",0.945
same,normalized growth,"S. cerevisiae deletion strains, locus YGR229C, strain SMI1, stronger effect = lower value",0.247 (active)
same,normalized growth,"S. cerevisiae deletion strains, locus YGR252W, strain gcn5, stronger effect = lower value",0.879
same,normalized growth,"S. cerevisiae deletion strains, locus YHR030C, strain SLT2, stronger effect = lower value",0.879 (active)
same,normalized growth,"S. cerevisiae deletion strains, locus YHR079C, strain IRE1 (second series), stronger effect = lower value",0.851 (active)
same,normalized growth,"S. cerevisiae deletion strains, locus YHR094C, strain hxt1, stronger effect = lower value",0.988
same,normalized growth,"S. cerevisiae deletion strains, locus YHR129C, strain ARP1, stronger effect = lower value",0.764 (active)
same,normalized growth,"S. cerevisiae deletion strains, locus YHR200W, strain rpn10, stronger effect = lower value",0.977
same,normalized growth,"S. cerevisiae deletion strains, locus YIL066C, strain RNR3, stronger effect = lower value",0.543 (active)
same,normalized growth,"S. cerevisiae deletion strains, locus YIL073C, strain SPO22, stronger effect = lower value",0.355 (active)
same,normalized growth,"S. cerevisiae deletion strains, locus YIL125W, strain kgd1, stronger effect = lower value",0.881 (active)
same,normalized growth,"S. cerevisiae deletion strains, locus YIR030C, strain dcg1, stronger effect = lower value",0.988
same,normalized growth,"S. cerevisiae deletion strains, locus YJL095W, strain BCK1, stronger effect = lower value",0.722 (active)
same,normalized growth,"S. cerevisiae deletion strains, locus YJL134W, strain LCB3, stronger effect = lower value",0.913 (active)
same,normalized growth,"S. cerevisiae deletion strains, locus YJL168C, strain set2, stronger effect = lower value",1
same,normalized growth,"S. cerevisiae deletion strains, locus YJL187C, strain SWE1 (second series), stronger effect = lower value",0.59 (active)
same,normalized growth,"S. cerevisiae deletion strains, locus YJR043C, strain POL32, stronger effect = lower value",0.55 (active)
same,normalized growth,"S. cerevisiae deletion strains, locus YKL009W, strain mrt4, stronger effect = lower value",0.984
same,normalized growth,"S. cerevisiae deletion strains, locus YKL068W, stronger effect = lower value",0.968
same,normalized growth,"S. cerevisiae deletion strains, locus YKL085W, strain MDH1 (second series), stronger effect = lower value",0.91 (active)
same,normalized growth,"S. cerevisiae deletion strains, locus YKL085W, strain MDH1, stronger effect = lower value",0.91 (active)
same,normalized growth,"S. cerevisiae deletion strains, locus YKL190W, strain CNB1, stronger effect = lower value",0.593 (active)
same,normalized growth,"S. cerevisiae deletion strains, locus YKR001C, strain vps1, stronger effect = lower value",0.889 (active)
same,normalized growth,"S. cerevisiae deletion strains, locus YLR039C, strain RIC1, stronger effect = lower value",0.454 (active)
same,normalized growth,"S. cerevisiae deletion strains, locus YLR058C, strain SHM2, stronger effect = lower value",0.691 (active)
same,normalized growth,"S. cerevisiae deletion strains, locus YLR102C, strain apc9, stronger effect = lower value",1.02
same,normalized growth,"S. cerevisiae deletion strains, locus YLR262C, strain YPT6, stronger effect = lower value",0.72
same,normalized growth,"S. cerevisiae deletion strains, locus YLR268W, strain sec22, stronger effect = lower value",0.852 (active)
same,normalized growth,"S. cerevisiae deletion strains, locus YLR330W, strain CHS5, stronger effect = lower value",0.886 (active)
same,normalized growth,"S. cerevisiae deletion strains, locus YLR342W, strain FKS1 (second series), stronger effect = lower value",0.801
same,normalized growth,"S. cerevisiae deletion strains, locus YLR371W, strain rom2, stronger effect = lower value",0.933
same,normalized growth,"S. cerevisiae deletion strains, locus YLR418C, strain cdc73, stronger effect = lower value",0.841
same,normalized growth,"S. cerevisiae deletion strains, locus YML016C, strain PPZ1, stronger effect = lower value",0.829 (active)
same,normalized growth,"S. cerevisiae deletion strains, locus YML032C, strain rad52, stronger effect = lower value",1
same,normalized growth,"S. cerevisiae deletion strains, locus YML124C, strain tub3, stronger effect = lower value",1
same,normalized growth,"S. cerevisiae deletion strains, locus YMR078C, strain ctf18, stronger effect = lower value",1.01
same,normalized growth,"S. cerevisiae deletion strains, locus YMR223W, strain ubp8, stronger effect = lower value",0.938
same,normalized growth,"S. cerevisiae deletion strains, locus YMR307W, strain GAS1, stronger effect = lower value",0.577 (active)
same,normalized growth,"S. cerevisiae deletion strains, locus YNL067W, strain RPL9B, stronger effect = lower value",0.732 (active)
same,normalized growth,"S. cerevisiae deletion strains, locus YNL233W, strain BNI4, stronger effect = lower value",0.81 (active)
same,normalized growth,"S. cerevisiae deletion strains, locus YNL250W, strain rad50, stronger effect = lower value",0.968
same,normalized growth,"S. cerevisiae deletion strains, locus YNL271C, strain bni1, stronger effect = lower value",0.843 (active)
same,normalized growth,"S. cerevisiae deletion strains, locus YNL298W, strain CLA4, stronger effect = lower value",0.891 (active)
same,normalized growth,"S. cerevisiae deletion strains, locus YNL307C, strain MCK1, stronger effect = lower value",1.01
same,normalized growth,"S. cerevisiae deletion strains, locus YNL322C, strain KRE1, stronger effect = lower value",0.639 (active)
same,normalized growth,"S. cerevisiae deletion strains, locus YNR052C, strain pop2, stronger effect = lower value",0.961
same,normalized growth,"S. cerevisiae deletion strains, locus YOL006C, strain TOP1, stronger effect = lower value",0.198 (active)
same,normalized growth,"S. cerevisiae deletion strains, locus YOL012C, strain htz1",0.984
same,normalized growth,"S. cerevisiae deletion strains, locus YOL147C, strain pex11, stronger effect = lower value",1.01
same,normalized growth,"S. cerevisiae deletion strains, locus YOR061W, strain CKA2, stronger effect = lower value",0.753 (active)
same,normalized growth,"S. cerevisiae deletion strains, locus YOR069W, strain VPS5, stronger effect = lower value",0.896 (active)
same,normalized growth,"S. cerevisiae deletion strains, locus YOR136W, strain idh2, stronger effect = lower value",0.988
same,normalized growth,"S. cerevisiae deletion strains, locus YOR144C, strain elg1, stronger effect = lower value",0.97
same,normalized growth,"S. cerevisiae deletion strains, locus YOR184W, strain ser1, stronger effect = lower value",1
same,normalized growth,"S. cerevisiae deletion strains, locus YOR316C, strain cot1, stronger effect = lower value",1.02
same,normalized growth,"S. cerevisiae deletion strains, locus YPL055C, strain LGE1, stronger effect = lower value",0.436 (active)
same,normalized growth,"S. cerevisiae deletion strains, locus YPL241C, strain CIN2, stronger effect = lower value",0.9 (active)
same,normalized growth,"S. cerevisiae deletion strains, locus YPR119W, strain clb2, stronger effect = lower value",1.03
same,normalized growth,"S. cerevisiae deletion strains, locus YPR141C, strain kar3, stronger effect = lower value",0.997
same,normalized growth,"S. cerevisiae deletion strains, locus YPR163C, strain tif3, stronger effect = lower value",1.01
same,normalized growth,"S. cerevisiae deletion strains, locus YPR167C, strain met16, stronger effect = lower value",0.929
same,normalized growth,"S. cerevisiae deletion strains, strain wtn01, stronger effect = lower value",0.881 (active)
same,normalized growth,"S. cerevisiae strains, strain wild type, stronger effect = lower value",0.285 (active)
